# Screens (PubChem BioAssay)
# BAZ2B block: BAZ2B (human) inhibition | Potency, µM (highest dose often 114 µM), for the others: at the highest dose activity change, negative = inhibition, actives largely listed as inhibitors | AlphaScreen BAZ2B-H3K14Ac peptide displacement | Q9UIF8 | actives 4.4% (n = 360,000); also: % is scaled to controls: 0 for no effect and ±100 for the full control effect; nearly all actives have a fitted effect of over 60% in size
#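 BAZ2B 50 nM plus b-H3(5-23)K14Ac 50 nM, PBS pH 7.4/0.01% Tween-20, 30 min RT; compound added (max 110 uM), 30 min RT; streptavidin donor/Ni-chelate acceptor beads 10 ug/mL final, 20 min dark; AlphaScreen read.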
# JMJD2A Tudor inh: JMJD2A Tudor domain (human) inhibition | O75164 | actives 4.4% (n = 390,000) | AID 504339 | Potency, µM (top dose mostly 114 µM), without a hit: at the highest dose activity change, negative = inhibition, usual class: inhibitors | AlphaScreen JMJD2A-Tudor / H3K4me3 peptide binding; also: % is scaled to controls: 0 for no effect and ±100 for the full control effect; nearly all actives have a fitted effect of over 50% in size
# HP1b binding inh: inhibitors of HP1-beta chromodomain binding to methylated histone tails. actives 0.56% (n = 390,000). Potency, µM (titrated, usually from 114 µM), for the others: at the top dose activity change, negative = inhibition, most hits filed as inhibitors. P83916. AID 540317. AlphaScreen HP1-beta / biotin-H3K9me3 peptide binding; also: nearly all actives have a fitted effect of over 70% in size
# Target sequence (P83916 whole entry, looked up): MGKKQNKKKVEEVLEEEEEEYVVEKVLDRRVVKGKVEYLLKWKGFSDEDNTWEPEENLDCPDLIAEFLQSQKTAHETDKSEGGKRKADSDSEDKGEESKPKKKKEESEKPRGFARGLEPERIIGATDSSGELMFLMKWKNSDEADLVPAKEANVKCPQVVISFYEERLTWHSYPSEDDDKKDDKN
#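 Compound inhibition of the preformed complex between 50 nM HP1-beta and 50 nM biotinylated H3K9me3 peptide was read by AlphaScreen. Buffer was PBS pH 7.4 with 0.01% Tween-20. Incubations ran 30 min at room temperature, with 10 ug/mL donor/acceptor beads.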
# L3MBTL1 block: blocks human L3MBTL1; Q9Y468; AlphaScreen L3MBTL1–H3K9me1 peptide binding; Potency, µM (highest dose often 57.1 µM), inactives show top-dose activity, negative = inhibition, usual class: inhibitors; actives 0.66% (n = 230,000); also: % is scaled to controls: 0 for no effect and ±100 for the full control effect; nearly all actives have a fitted effect of over 60% in size
#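 Displacement of a biotinylated histone H3(1-15) peptide monomethylated at Lys9 (75 nM) from L3MBTL1 (50 nM) was measured by AlphaScreen after a 30 min room-temperature compound incubation; cefsulodin titration served as intraplate control.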
# G9a block: blocks human histone lysine methyltransferase G9a. Potency, µM (series often up to 102 µM), without a hit: at the top dose activity, negative = inhibition, usual class: inhibitors. actives 8.8% (n = 350,000). AID 504332. Q96KQ7. G9a H3K9 monomethylation, AlphaScreen, 2 h; also: % is scaled to controls: 0 for no effect and ±100 for the full control effect; nearly all actives have a fitted effect of over 75% in size
# Target sequence (Q96KQ7 913-1193 limits assumed): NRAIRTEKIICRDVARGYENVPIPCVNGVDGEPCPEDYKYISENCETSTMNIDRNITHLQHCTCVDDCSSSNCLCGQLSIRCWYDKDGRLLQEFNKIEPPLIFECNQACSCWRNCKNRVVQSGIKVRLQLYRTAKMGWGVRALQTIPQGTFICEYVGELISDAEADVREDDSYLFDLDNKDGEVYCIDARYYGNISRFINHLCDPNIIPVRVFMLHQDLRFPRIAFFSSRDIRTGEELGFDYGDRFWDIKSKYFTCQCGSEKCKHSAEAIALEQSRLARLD
#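 Quantitative HTS format: methyltransferase activity on a biotin-tagged H3K9 peptide is measured by AlphaScreen, using a rabbit anti-monomethyl-H3K9 antibody with streptavidin donor and anti-IgG acceptor beads. Final levels are 20 nM enzyme, 500 nM peptide, 20 uM SAM; 2 h RT.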
# Starred values were filed as active, the others as inactive; ? = inconclusive; . = not tested or not shown; ! = a repeat was not active; [ ] = another dose, or the depositor's remark. The list is not random: actives were taken first. Their share in the collection is about 11%. Calls follow the shape of the dose curve; as a rule, active = well fitted inhibition curve with a large enough effect; inconclusive = small, poorly fitted or top-dose-only effect; inactive = no such curve, though single readings can be large or run the other way. Potency is read from the fitted curve at half-maximal effect.
SMILES,BAZ2B block,JMJD2A Tudor inh,HP1b binding inh,L3MBTL1 block,G9a block
CC1CN(c2c(F)c(N)c3c(=O)c(C(=O)O)cn(C4CC4)c3c2F)CC(C)N1 (centres undefined),.,.,.,.,30%[59 µM]
COc1cc(/C=N/NC(=O)Cn2cnc3c2c(=O)n(C)c(=O)n3C)cc(OC)c1OC,3%,1%,25%,9%,-3%[12.7 µM]
CC(=O)N1CCc2c(sc3c2c(=O)n(Cc2ccccc2)c(=O)n3Cc2ccccc2Cl)C1,-31%,?,-9%,.,?
Cc1ccc(N(Cc2cc(=O)[nH]c3ccccc23)C(=O)C(C)C)cc1,-5%,-9%[11.4 µM],34%,0%,50µM*
O=C(CC1NCCNC1=O)Nc1ccc(F)c(Cl)c1 (centres undefined),-12%,-8%,20%,.,10%[59 µM]
Cc1ccccc1N1CC(C(=O)Nc2ccc(S(=O)(=O)N3CCCCC3)cc2)CC1=O (centres undefined),-8%,-17%[57.1 µM],36%,.,71µM*
Cc1oc2c(c(C)cc3oc(=O)c(CC(=O)NCCc4ccccc4)c(C)c32)c1C,-6%,-8%,17%,.,-9%[59 µM]
O=C(O)c1cc(N/N=C/c2ccc(N3CCOCC3)cc2)ccc1Cl,?,-34%,52%,-25%,-138%[59 µM]
O=C(NCc1cccnc1)/C(=C\c1ccc(-c2ccc(Br)cc2)o1)S(=O)(=O)c1ccccc1,?,?,-5%,-8%,14µM*
Cc1cc(=O)[nH]c(N/N=C/c2cccs2)n1,2%,?,28%,15%,-22%[59 µM]
Cc1ccc2c(c1)nnn2C1CCN(S(=O)(=O)c2ccc(C(=O)N(C)C3CCCCC3)cc2)CC1,-3%,?,5%,1%,56µM*
Cc1ccc(S(=O)(=O)Nc2ccccc2C(=O)N2CCN(C)CC2)cc1,-3%,2%,29%,.,27%
O=c1[nH]c(=S)[nH]nc1Cc1ccccc1,-7%,?,28%,22%,40µM*
CN(Cc1cnccn1)C(=O)CC1C(=O)NCCN1Cc1cccc(Oc2ccccc2)c1 (centres undefined),?,-21%,19%,1%,50µM*
O=C(CCn1c(=O)sc2ccccc21)Nc1cccnc1,3%,-8%,11%,3%[11.4 µM],-5%[59 µM]
COc1ccc(NC2c3ncccc3C(=O)N2Cc2cccs2)cc1 (centres undefined),71µM*,?,?,-1%,50µM*
COc1ccc(N2CCN(CCNC(=O)Nc3ccc(Cl)cc3)CC2)cc1,-1%,-7%,-2%,.,8.9µM*
O=C1/C(=C/c2cccs2)SC(=S)N1c1ccccc1,-4%,1%,24%,4%,21%[59 µM]
COc1cc(C2C(C(=O)c3ccc(C)o3)=C(O)C(=O)N2c2cc(C)on2)cc(OC)c1OC (centres undefined),6%,-2%,30%,9%,0%[59 µM]
Cc1sc2ncnc(Sc3ccccc3C(=O)O)c2c1C,-9%,-5%,9%,.,-15%[59 µM]
CC(=O)Nc1nc2n(n1)C(c1ccc(F)cc1)C=C(c1ccccc1)N2 (centres undefined),22µM*,?,25%,-28%,8.9µM*
COCc1cc(=O)[nH]c(/N=C(\N)Nc2cccc(Cl)c2)n1,-28%,-6%[11.4 µM],29%,0%,18µM*
S=C1NC(c2cccs2)=CC(c2ccc(Br)cc2)N1 (centres undefined),?,?,-16%,-8%,16µM*
COc1ccccc1NS(=O)(=O)c1cccc(-n2c(O)c(C=Nc3ccccc3C(=O)O)c3ccccc3c2=O)c1,40µM*,56µM*,?,-20%,45µM*
COc1ccc(OC)c(NCc2cccn2-c2nnc(N3CCCCC3)s2)c1,-37%[57.1 µM],50µM*,?,.,8.9µM*
SMILES,BAZ2B block,JMJD2A Tudor inh,HP1b binding inh,L3MBTL1 block,G9a block
COc1ccc(C2NC(=S)NC(C)=C2C(=O)N2CCOCC2)cc1 (centres undefined),5%,2%,41%,.,40µM*
COc1ccc(CNC(=O)CCc2c(C)c3ccc(OC)c(C)c3oc2=O)cc1OC,-14%,-18%,8%,.,1%[59 µM]
CCOC(=O)c1ccc(NC(=O)C2=C(C)C(=O)OC23CCN(C(C)C)CC3)cc1,2%,-17%,19%,.,8%[59 µM]
CCC1CCCCN1Cc1nc2c(c(=O)n(C)c(=O)n2C)n1Cc1c(F)cccc1Cl (centres undefined),.,-21%,8%,.,.
O=C(O)c1cccc(N2CCCC2=O)c1,-4%,-11%,13%,-6%,50µM*
CS(=O)(=O)c1ccccc1C(=O)Nc1cc2c(cc1C(=O)O)OCCCO2,3%,-30%,20%[57 µM],.,50µM*
Cc1cc(=O)n(C)c(=O)n1CCCCCCOc1cccc([N+](=O)[O-])c1,-31%,-24%,8%,-13%,-25%[59 µM]
O=C(NCC(c1cccnc1)N1CCc2ccccc2C1)C(=O)Nc1ccc(F)cc1F (centres undefined),?,-24%,-3%,.,?
Nc1nccc(/C=C/c2c(Cl)cccc2Cl)n1,-17%,0%,18%,-7%,-11%
COc1cccc2c(C)cc3nnc(SCC(=O)Nc4ccc(C)cc4)n3c12,-9%,-17%,27%,.,-3%[59 µM]
CN1C(=O)c2oc3ccccc3c(=O)c2C1c1ccccn1 (centres undefined),?,32µM*,38%,6%,28µM*
CC(=O)c1ccc(N2CCN(S(=O)(=O)c3cccc4nsnc34)CC2)cc1,-25%,?,?,-11%,-31%
C=CCc1cc(Cl)ccc1OCCCNC(C)C,56µM*,32µM*,?,10%,8.9µM*
Cc1ccc(-c2cc(C(=O)NCCCN3CCOCC3)no2)cc1,8%,-17%,24%,-1%,3%[12.7 µM]
CCOc1ccc(Sc2cc(C(=O)NC(C)c3ccccc3)c3ccccc3n2)cc1 (centres undefined),-1%,-20%,8%,.,-4%[59 µM]
COCc1nnc(NC(=O)c2ccc(S(=O)(=O)N3CCOCC3)cc2)o1,18µM*,32µM*,44%,.,.
COc1ccc(-c2noc(N(c3ccc(F)c(Cl)c3)c3nc(-c4ccc(OC)c(OC)c4)no3)n2)cc1OC,-2%,-14%,37%,.,11%[59 µM]
Cc1ccc(-n2ncc3c(=O)[nH]c(SCC(=O)N4CCOCC4)nc32)cc1,-3%,-3%,14%,3%,-49%
COc1ccc(NC(=O)CN(Cc2ccccc2)S(=O)(=O)c2ccc(C)cc2)cc1Cl,1%,-8%,19%,.,-29%[59 µM]
Nc1nc(CSc2nnnn2-c2ccccc2)nc(N2CCCc3ccccc32)n1,-4%,-12%,16%,-22%,-6%[59 µM]
COc1ccc2c(c1)c(C(=O)CN1CCN(c3ccccc3)CC1)c(C)n2C,?,-33%,-7%,-28%,35µM*
Cc1coc2c1C(=O)C(=O)c1c-2ccc2c1CCCC2(C)C,7.9µM*,45µM*,?,?,2.2µM*
